Assay results as given in PubChem BioAssay AID2535 (National Center for Advancing Translational Sciences (NCATS), 2010).

biological target: Pyruvate kinase PKLR (Homo sapiens) (UniProt P30613); experiment: Secondary Concentration-Response Assay for Activators of Human Liver Pyruvate Kinase: for Probe SAR; conditions: purified hPK-L, ATP production, Kinase-Glo luminescence; series mostly up to 58.3 µM; activity change, positive = activation: at the top concentration;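 further: 0% = uninhibited enzyme wells on each plate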
Outline: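 Purified human liver pyruvate kinase (0.1 nM) incubated 1 h at room temperature with compound, 0.5 mM PEP and 0.1 mM ADP in imidazole buffer pH 7.2; ATP formed read by Kinase-Glo luminescence, normalized to uninhibited wells.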

Pyruvate kinase PKLR (Homo sapiens), sequence (P30613 whole entry, looked up): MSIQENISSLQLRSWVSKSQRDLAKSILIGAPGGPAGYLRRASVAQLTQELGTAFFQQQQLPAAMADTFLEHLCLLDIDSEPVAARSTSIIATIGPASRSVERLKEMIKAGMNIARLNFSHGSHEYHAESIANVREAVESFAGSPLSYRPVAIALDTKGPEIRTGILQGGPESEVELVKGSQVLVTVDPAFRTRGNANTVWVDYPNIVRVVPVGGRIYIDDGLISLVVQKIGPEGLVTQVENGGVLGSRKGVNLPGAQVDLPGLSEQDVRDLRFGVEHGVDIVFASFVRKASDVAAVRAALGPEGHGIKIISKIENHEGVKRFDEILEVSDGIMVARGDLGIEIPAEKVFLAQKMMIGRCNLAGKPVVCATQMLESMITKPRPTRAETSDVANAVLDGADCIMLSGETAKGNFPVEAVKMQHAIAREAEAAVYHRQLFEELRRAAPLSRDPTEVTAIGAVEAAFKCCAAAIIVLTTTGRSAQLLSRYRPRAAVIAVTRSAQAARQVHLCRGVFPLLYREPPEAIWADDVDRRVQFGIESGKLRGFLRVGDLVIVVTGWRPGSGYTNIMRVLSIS

Activity change, positive = activation, inactive:
Cc1ccc(NS(=O)(=O)c2ccc3c(c2)CC(=O)N3)cc1C 30%
Cc1ccc(NS(=O)(=O)c2cc3c(cc2N(C)C)NC(=O)CC3)cc1C 8%
CC(=O)Nc1cccc(S(=O)(=O)Nc2ccc(C)c(C)c2)c1 6.7%
CSc1cc2c(s1)c1cnn(Cc3cccc(O)c3)c(=O)c1n2C 4.55%
O=C1CCc2cc(S(=O)(=O)NCc3ccccc3)ccc2N1 4.67%
COc1cccc(N2C(=O)c3ccccc3C2=O)n1 6.52%
Cc1ccccc1OC1=NS(=O)(=O)c2ccccc21 0.916%
COc1ccccc1NS(=O)(=O)c1ccc2c(c1)CCC(=O)N2 -0.682%
Cc1c(Cl)cccc1NS(=O)(=O)c1cc2c(cc1Cl)CCC(=O)N2 15.3%
COc1cccc(Cn2ncc3c4sc(S(C)=O)cc4n(C)c3c2=O)c1 (stereo not drawn) 5.38%
Cc1ccc2nc(-c3cccs3)c(Nc3ccccc3)n2c1 -8.18%
Cc1ccc(NS(=O)(=O)c2ccc3c(c2)N(C)C(=O)CO3)cc1C 11.9%
O=C1c2ccccc2C(=O)N1c1cccc2ccncc12 2.75%
Cc1ccc(NS(=O)(=O)c2cc3c(cc2-c2ccccc2)NC(=O)CO3)cc1C 12.6%
Cc1ccc(NS(=O)(=O)c2ccc3c(ccn3C)c2)cc1C 6.76%
Cc1ccccc1Nc1c(-c2ccc(Cl)s2)nc2ccccn12 1.64%
Cc1ccc(NS(=O)(=O)c2ccc3c(c2)oc(=O)n3C)cc1C 8.8%
Cc1ccc(NS(=O)(=O)c2ccc3c(c2)n(C)c(=O)n3C)cc1C 7.5%
Fc1ccccc1-c1ccc(-c2nc3ccc(Cl)cn3c2Nc2ccc(Cl)cc2)o1 -46.2%
O=C1CCc2cc(S(=O)(=O)Nc3cc(F)cc(Cl)c3)c(F)cc2N1 9.75%
CCNc1cccc(S(=O)(=O)N2CCCN(S(=O)(=O)c3ccc4c(c3)OCCO4)CC2)c1 25.5%
CNc1cccc(S(=O)(=O)N2CCN(S(=O)(=O)c3ccc4c(c3)OCCO4)CC2)c1 17.7%
Cc1ccc(NS(=O)(=O)c2ccc3[nH]c(=O)[nH]c3c2)cc1C 12.4%
Cc1ccc(NS(=O)(=O)c2ccc3c(c2)CCCC(=O)N3)cc1C 11.3%
O=C1c2ccccc2C(=O)N1c1ccc(O)cc1 3.99%
O=C1c2ccccc2C(=O)N1c1ccc(Cl)cc1 2.91%
O=C1c2ccccc2C(=O)N1c1cccc(O)c1 -8.54%
Cc1ccc(NS(=O)(=O)c2ccc3c(c2)CCC(=O)N3)cc1 10.7%
O=C1c2ccccc2C(=O)N1Cc1ccccc1 3.62%
O=C1CCc2cc(S(=O)(=O)Nc3cccc(Oc4ccccc4)c3)ccc2N1 2.11%
O=C1CCc2cc(S(=O)(=O)Nc3cccc(-c4ccccc4)c3)ccc2N1 6.52%
Cc1ccc2nc(-c3ccc(C)o3)c(Nc3ccccc3)n2c1 1.62%
O=C1CCc2cc(S(=O)(=O)Nc3ccc(Cl)cc3)ccc2N1 4.09%
